# Measurements: ChEMBL document CHEMBL2218924, “A broad activity screen in support of a chemogenomic map for kinase signalling research and drug discovery” (Biochem J, 2013)
# Legend:
# [1] = target: Tyrosine-protein kinase SYK (Homo sapiens) (UniProt P43405); conditions: at 10 µM
# [2] = target: T1, Serine/threonine-protein kinase TAO1 (Homo sapiens) (UniProt Q7L7X3); conditions: at 1 µM
# T1 sequence (whole entry): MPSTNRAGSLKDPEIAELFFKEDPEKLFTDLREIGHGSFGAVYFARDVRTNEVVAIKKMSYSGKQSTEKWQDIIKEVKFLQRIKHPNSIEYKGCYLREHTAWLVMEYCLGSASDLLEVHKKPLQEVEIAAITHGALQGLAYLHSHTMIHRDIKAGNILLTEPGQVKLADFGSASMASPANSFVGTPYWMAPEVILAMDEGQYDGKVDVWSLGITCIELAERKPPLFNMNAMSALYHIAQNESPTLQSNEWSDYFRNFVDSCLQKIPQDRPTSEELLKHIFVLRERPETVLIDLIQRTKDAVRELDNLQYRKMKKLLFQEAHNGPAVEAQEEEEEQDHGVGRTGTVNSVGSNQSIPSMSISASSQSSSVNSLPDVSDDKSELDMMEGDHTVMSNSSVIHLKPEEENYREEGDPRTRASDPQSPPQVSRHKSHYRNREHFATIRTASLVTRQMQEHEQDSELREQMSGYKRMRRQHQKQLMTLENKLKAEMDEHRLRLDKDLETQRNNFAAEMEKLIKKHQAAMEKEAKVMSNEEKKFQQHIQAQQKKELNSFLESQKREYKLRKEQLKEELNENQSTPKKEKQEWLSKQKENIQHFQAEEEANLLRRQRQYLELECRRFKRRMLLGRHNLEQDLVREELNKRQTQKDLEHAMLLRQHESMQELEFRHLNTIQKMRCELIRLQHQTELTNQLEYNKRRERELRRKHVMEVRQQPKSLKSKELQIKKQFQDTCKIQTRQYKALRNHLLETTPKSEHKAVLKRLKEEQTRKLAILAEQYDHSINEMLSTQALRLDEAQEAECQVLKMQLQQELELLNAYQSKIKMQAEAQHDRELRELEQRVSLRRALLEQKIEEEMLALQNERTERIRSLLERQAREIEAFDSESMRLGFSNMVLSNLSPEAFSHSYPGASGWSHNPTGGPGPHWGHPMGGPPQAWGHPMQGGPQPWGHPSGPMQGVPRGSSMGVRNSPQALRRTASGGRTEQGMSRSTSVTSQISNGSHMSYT
# [3] = target: T1, Serine/threonine-protein kinase TAO1 (Homo sapiens); conditions: at 10 µM
# [4] = target: T2, Serine/threonine-protein kinase TAO2 (Homo sapiens) (UniProt Q9UL54); conditions: at 1 µM
# T2 sequence (whole entry): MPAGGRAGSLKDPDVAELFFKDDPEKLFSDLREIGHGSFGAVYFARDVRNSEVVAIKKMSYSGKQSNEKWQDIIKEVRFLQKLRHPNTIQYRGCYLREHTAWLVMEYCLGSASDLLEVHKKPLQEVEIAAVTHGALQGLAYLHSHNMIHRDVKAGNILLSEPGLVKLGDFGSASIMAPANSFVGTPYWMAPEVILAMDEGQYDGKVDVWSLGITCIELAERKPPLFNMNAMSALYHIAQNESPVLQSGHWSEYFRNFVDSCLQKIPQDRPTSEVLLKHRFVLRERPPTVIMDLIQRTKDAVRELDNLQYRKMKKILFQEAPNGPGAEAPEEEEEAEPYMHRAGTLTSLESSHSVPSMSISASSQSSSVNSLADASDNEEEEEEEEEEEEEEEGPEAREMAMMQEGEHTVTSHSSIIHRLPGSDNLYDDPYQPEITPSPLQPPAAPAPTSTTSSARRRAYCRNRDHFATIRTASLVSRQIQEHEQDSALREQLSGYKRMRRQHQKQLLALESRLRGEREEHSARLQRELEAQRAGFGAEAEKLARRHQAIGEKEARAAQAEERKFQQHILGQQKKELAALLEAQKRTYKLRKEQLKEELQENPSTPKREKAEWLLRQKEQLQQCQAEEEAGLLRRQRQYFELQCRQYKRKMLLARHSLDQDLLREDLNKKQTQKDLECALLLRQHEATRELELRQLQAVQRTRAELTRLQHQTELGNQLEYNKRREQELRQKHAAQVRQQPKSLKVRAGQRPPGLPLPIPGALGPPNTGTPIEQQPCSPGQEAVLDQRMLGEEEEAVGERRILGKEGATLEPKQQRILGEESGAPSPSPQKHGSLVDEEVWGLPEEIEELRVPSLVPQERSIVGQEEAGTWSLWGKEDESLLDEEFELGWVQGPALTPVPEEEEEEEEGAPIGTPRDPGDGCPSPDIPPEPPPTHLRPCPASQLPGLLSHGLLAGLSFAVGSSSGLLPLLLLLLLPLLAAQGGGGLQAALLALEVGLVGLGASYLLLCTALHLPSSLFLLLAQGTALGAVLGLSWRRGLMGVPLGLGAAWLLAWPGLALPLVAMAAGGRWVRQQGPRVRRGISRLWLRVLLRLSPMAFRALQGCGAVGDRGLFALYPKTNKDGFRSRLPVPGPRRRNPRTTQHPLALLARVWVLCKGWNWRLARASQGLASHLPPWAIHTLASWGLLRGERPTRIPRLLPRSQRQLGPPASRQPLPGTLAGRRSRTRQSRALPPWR
# [5] = target: T2, Serine/threonine-protein kinase TAO2 (Homo sapiens); conditions: at 10 µM
# [6] = target: T3, Serine/threonine-protein kinase TAO3 (Homo sapiens) (UniProt Q9H2K8); conditions: at 1 µM
# T3 sequence (whole entry): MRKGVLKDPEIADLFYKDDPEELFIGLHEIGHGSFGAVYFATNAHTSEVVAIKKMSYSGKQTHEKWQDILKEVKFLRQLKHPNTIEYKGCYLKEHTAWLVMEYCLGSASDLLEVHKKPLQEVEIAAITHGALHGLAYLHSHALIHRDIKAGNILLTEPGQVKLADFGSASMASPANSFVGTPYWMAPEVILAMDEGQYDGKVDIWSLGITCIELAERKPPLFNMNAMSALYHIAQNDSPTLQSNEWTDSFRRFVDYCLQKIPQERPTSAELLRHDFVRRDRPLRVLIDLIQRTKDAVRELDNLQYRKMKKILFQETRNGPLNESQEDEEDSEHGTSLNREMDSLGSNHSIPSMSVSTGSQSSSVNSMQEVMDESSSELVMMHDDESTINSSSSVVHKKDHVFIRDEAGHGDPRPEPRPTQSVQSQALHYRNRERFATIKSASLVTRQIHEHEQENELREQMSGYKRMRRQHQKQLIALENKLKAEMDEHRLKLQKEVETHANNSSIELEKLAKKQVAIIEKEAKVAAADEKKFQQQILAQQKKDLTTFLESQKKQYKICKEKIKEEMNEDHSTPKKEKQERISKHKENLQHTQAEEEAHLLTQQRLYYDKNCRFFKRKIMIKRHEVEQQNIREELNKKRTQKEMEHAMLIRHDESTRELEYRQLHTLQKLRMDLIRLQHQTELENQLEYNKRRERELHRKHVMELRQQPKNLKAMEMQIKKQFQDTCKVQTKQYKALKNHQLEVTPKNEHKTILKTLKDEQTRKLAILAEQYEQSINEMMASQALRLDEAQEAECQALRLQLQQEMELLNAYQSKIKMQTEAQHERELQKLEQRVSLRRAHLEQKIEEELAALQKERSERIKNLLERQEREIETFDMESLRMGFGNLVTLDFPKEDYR
# [7] = target: T3, Serine/threonine-protein kinase TAO3 (Homo sapiens); conditions: at 10 µM
# [8] = target: T4, Serine/threonine-protein kinase TBK1 (Homo sapiens) (UniProt Q9UHD2); conditions: at 1 µM
# T4 sequence (whole entry): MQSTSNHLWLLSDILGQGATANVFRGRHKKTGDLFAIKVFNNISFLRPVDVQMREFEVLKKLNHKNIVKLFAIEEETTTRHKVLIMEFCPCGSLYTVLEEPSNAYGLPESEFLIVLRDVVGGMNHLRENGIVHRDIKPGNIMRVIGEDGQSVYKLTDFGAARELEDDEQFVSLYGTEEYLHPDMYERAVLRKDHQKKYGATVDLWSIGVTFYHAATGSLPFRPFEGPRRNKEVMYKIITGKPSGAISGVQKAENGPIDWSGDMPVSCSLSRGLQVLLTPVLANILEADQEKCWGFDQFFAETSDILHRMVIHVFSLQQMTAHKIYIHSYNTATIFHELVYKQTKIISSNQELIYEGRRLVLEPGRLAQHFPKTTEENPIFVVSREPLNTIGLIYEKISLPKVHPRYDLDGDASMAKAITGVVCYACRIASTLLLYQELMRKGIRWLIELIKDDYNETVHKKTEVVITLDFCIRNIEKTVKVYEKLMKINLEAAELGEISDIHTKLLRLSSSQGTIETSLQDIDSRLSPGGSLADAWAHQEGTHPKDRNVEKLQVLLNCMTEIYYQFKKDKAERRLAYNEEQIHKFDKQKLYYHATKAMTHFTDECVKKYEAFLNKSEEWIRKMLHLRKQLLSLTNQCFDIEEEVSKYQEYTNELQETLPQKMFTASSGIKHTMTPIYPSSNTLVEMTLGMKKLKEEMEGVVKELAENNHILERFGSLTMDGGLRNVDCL
# [9] = target: T4, Serine/threonine-protein kinase TBK1 (Homo sapiens); conditions: at 10 µM
# [10] = target: T5, TGF-beta receptor type-1 (Homo sapiens) (UniProt P36897); conditions: at 1 µM
# T5 sequence (whole entry): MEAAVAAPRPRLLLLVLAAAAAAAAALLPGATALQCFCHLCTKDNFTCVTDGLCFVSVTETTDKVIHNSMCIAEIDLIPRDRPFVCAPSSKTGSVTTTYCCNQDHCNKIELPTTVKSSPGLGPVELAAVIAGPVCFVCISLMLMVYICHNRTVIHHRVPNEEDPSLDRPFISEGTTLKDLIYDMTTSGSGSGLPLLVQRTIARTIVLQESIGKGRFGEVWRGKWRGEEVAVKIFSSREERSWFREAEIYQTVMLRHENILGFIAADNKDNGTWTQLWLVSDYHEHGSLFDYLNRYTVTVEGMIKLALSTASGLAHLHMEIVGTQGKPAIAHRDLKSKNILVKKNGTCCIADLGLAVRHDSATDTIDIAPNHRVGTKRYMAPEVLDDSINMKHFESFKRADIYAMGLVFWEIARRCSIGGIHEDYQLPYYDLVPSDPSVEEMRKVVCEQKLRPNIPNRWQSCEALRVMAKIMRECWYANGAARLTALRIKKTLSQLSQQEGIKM
# [11] = target: T5, TGF-beta receptor type-1 (Homo sapiens); conditions: at 10 µM
# [12] = target: T6, Inhibitor of nuclear factor kappa-B kinase subunit alpha (Homo sapiens) (UniProt O15111); conditions: at 1 µM
# T6 sequence (whole entry): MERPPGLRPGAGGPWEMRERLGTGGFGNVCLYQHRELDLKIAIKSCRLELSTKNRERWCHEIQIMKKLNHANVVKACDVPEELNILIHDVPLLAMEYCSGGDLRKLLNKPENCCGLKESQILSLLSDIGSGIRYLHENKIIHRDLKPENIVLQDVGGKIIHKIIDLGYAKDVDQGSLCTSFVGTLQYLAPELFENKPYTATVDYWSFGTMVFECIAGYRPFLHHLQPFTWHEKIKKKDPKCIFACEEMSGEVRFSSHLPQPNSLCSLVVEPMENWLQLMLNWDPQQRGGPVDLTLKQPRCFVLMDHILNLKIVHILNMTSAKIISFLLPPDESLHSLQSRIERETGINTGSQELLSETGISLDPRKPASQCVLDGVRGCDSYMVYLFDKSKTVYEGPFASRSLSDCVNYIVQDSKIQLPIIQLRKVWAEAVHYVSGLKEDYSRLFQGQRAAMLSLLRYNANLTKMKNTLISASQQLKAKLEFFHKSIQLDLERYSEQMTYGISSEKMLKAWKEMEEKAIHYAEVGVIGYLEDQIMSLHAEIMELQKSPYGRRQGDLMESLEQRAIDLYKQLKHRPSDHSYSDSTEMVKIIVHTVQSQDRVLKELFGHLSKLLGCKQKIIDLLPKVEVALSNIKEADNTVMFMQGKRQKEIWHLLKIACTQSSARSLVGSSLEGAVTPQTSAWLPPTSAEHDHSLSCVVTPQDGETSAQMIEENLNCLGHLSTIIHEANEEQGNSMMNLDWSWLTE
# [13] = target: T6, Inhibitor of nuclear factor kappa-B kinase subunit alpha (Homo sapiens); conditions: at 10 µM
# [14] = target: T7, Inhibitor of nuclear factor kappa-B kinase subunit beta (Homo sapiens) (UniProt O14920); conditions: at 1 µM
# T7 sequence (whole entry): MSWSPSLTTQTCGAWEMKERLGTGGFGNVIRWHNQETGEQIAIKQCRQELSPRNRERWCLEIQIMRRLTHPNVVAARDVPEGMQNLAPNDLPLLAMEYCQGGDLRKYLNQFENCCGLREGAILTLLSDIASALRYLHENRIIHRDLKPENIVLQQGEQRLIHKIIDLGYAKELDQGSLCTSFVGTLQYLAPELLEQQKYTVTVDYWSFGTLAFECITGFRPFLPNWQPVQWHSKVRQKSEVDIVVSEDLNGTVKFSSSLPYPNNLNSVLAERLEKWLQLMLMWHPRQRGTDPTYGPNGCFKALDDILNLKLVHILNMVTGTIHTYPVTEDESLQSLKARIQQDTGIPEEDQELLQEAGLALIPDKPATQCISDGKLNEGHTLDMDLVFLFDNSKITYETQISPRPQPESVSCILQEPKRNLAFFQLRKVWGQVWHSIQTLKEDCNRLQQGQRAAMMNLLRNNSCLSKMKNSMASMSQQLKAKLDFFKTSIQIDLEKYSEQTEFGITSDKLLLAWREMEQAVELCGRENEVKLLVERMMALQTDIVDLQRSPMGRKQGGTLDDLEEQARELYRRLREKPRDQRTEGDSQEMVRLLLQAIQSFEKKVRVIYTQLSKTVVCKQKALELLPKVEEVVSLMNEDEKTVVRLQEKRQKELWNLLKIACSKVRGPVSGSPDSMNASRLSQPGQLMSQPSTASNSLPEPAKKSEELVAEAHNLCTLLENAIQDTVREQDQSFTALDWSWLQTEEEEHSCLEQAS
# [15] = target: T7, Inhibitor of nuclear factor kappa-B kinase subunit beta (Homo sapiens); conditions: at 10 µM
smiles,measurement,setting,value
Cn1c2ccccc2c2c3c(c4c5ccccc5n(CCC#N)c4c21)CNC3=O,residual activity,[1],5%
same,residual activity,[2],7%
same,residual activity,[3],10%
same,residual activity,[4],10%
same,residual activity,[5],9%
same,residual activity,[6],19%
same,residual activity,[7],16%
same,residual activity,[8],11%
same,residual activity,[9],9%
same,residual activity,[10],69%
same,residual activity,[11],63%
same,residual activity,[12],48%
same,residual activity,[13],19%
same,residual activity,[14],72%
same,residual activity,[15],63%
